In PubChem BioAssay:
Unmarked numbers belong to inactive results. This is one part of the list. Activity calls are given as the source filed them. Cut-off read from the data, not from the text of the source, unless noted: active = inhibition above about 36%; inactive = the rest.

Columns and labels:
[1] = StAR promoter reporter inhibitors, counter-screen for LRH-1 inverse agonist project, cell-based, luminescence, high throughput (AID 651611; in the data active = inhibition above about 28%); conditions: StAR promoter luciferase reporter counterscreen, at 3.6 µM, active compounds read high
[2] = molecular target: Nuclear receptor subfamily 5 group A member 2 (Homo sapiens) (UniProt O00482); assay: LRH-1 (NR5A2) inverse agonists, retest, confirmation, cell-based, luminescence (AID 651613; in the data active = inhibition above about 42%;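 note: HEK293T cells co-transfected with LRH-1 and StAR promoter luciferase reporter; 0% = vehicle wells and 100% = parental cells lacking receptor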); conditions: cell-based LRH-1 luciferase reporter, inverse agonism; at 3.6 µM; active compounds read high
Sequence of Nuclear receptor subfamily 5 group A member 2 (Homo sapiens) (O00482 whole entry, looked up): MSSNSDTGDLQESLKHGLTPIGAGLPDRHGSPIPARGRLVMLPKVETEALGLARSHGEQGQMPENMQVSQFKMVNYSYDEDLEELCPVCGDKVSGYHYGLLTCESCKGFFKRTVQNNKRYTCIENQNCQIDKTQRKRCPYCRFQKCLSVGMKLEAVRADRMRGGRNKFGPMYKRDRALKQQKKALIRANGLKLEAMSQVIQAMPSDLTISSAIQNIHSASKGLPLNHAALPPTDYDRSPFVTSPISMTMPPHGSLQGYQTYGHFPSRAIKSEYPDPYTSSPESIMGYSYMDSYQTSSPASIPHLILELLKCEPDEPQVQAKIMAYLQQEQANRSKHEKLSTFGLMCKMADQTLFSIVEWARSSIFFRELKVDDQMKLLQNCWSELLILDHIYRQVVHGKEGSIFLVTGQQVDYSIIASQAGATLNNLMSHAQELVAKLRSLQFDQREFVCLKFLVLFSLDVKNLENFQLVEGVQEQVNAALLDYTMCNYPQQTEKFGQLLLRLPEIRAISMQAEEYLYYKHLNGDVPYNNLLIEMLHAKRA

[3] = molecular target: Steroidogenic factor 1 (Homo sapiens) (UniProt Q13285); assay: SF1 (NR5A1) inverse agonists, counter-screen for LRH-1 inverse agonist project, cell-based, luminescence, high throughput (AID 651614; in the data active = inhibition above about 44%;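 note: cells cotransfected with StAR promoter reporter and SF1 expression vector; 0% = vehicle on cells with receptor and 100% = vehicle on cells lacking receptor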); conditions: cell-based SF1 luciferase reporter, at 3.6 µM, active compounds read high
Sequence of Steroidogenic factor 1 (Homo sapiens) (Q13285 whole entry, looked up, the tested form may be a part): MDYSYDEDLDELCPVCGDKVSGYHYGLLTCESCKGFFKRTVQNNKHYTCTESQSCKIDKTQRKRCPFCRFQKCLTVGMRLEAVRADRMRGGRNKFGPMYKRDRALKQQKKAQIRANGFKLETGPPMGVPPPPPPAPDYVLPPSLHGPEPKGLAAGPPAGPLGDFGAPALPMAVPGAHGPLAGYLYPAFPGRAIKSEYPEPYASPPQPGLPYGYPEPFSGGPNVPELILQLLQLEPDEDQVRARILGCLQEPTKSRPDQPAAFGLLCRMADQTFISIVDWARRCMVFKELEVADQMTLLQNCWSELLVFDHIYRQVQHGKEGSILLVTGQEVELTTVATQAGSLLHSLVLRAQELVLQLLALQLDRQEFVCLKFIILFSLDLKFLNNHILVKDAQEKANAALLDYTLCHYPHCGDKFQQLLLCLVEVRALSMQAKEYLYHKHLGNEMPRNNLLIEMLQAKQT

[4] = VP16 transactivation reporter inhibitors, counter-screen for LRH-1 inverse agonist project, cell-based, luminescence, high throughput (AID 651615; in the data active = inhibition above about 33%); conditions: Gal4-VP16 luciferase reporter cells, at 3.6 µM, active compounds read high
[5] = system: transactivating tegument protein VP16 (Human herpesvirus 1); assay: VP16 transactivation reporter inhibitors, counter-screen for SRC2 inhibitor project, cell-based, luminescence, single concentration (AID 652007); conditions: cell-based VP16 transactivation luciferase reporter, at 8.9 µM, active compounds read high
[6] = molecular target: Nuclear receptor coactivator 2 (Homo sapiens) (UniProt Q15596); assay: SRC2 coactivator transcriptional activity inhibitors, confirmation, cell-based, luminescence, HEK293, triplicate (AID 652008;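 active = mean inhibition above 46.5%, the solvent-only control mean plus 3 SD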;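 note: 0% = DMSO-treated cells and 100% = Gossypol at 36 µM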); conditions: HEK293 GAL4-SRC2 luciferase reporter, at 8.9 µM, active compounds read high
Sequence of Nuclear receptor coactivator 2 (Homo sapiens) (Q15596 whole entry, looked up, the tested form may be a part): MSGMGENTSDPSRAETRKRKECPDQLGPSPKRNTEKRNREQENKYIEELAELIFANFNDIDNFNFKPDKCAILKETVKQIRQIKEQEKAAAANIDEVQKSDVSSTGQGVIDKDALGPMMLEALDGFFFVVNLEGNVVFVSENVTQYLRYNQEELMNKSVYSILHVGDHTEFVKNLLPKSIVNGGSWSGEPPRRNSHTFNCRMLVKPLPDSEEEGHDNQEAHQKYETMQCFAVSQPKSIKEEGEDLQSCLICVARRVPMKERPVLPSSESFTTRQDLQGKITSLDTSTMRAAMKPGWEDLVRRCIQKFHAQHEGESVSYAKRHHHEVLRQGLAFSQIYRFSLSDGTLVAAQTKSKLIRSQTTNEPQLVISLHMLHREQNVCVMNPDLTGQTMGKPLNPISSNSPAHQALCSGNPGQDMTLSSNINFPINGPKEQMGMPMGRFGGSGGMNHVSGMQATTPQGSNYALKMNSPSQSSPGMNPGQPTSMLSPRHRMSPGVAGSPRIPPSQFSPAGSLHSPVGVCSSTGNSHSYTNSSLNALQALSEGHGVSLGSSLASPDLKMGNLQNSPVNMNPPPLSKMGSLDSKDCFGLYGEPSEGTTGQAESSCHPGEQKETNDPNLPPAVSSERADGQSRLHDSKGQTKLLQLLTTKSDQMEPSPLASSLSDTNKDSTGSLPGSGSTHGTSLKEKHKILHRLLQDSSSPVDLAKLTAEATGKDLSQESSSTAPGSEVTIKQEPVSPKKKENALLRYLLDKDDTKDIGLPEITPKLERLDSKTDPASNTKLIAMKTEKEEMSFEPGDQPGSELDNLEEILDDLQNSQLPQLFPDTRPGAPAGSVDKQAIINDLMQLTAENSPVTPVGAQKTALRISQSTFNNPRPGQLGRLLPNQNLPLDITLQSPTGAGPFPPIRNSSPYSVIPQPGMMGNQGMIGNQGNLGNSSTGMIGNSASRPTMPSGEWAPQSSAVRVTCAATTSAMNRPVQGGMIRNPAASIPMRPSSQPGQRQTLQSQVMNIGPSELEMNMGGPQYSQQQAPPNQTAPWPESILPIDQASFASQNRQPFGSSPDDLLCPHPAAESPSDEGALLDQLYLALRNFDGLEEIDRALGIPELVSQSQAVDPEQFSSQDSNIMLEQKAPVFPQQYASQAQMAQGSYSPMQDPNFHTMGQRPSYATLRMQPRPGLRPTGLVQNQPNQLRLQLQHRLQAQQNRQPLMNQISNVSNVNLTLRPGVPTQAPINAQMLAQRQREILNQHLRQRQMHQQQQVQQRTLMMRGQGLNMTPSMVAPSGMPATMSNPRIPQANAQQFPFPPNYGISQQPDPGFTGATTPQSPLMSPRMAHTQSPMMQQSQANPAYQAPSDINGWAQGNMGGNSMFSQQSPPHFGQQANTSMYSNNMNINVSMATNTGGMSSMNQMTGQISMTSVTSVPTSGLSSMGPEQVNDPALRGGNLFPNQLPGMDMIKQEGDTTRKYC

[7] = growth loss of phage-infected RecBCD+ E. coli, confirmation, RecBCD inhibitor project, absorbance, E. coli V66, T4 gene 2 phage (AID 651982;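 active = mean inhibition over triplicates exceeding the hit threshold derived in the original primary screen, cut at about 11% in these data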); conditions: E. coli V66 + T4 2- phage, growth OD; at 11.9 µM; active compounds read high
[8] = E. coli viability inhibition, counter-screen for RecBCD inhibitor project, absorbance, high throughput (AID 651983; in the data active = inhibition above about 20%;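 note: E. coli strain V66 grown with compound alone and no phage infection; 0% = bacteria with DMSO vehicle only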); conditions: absorbance (OD) growth, at 11.9 µM, active compounds read high
[9] = growth loss of phage-infected AddAB-carrying E. coli, confirmation, counter-screen for RecBCD inhibitor project, absorbance, E. coli V3065, T4 phage (AID 651984;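 active = mean inhibition above the solvent-only control wells' mean plus 3 SD, cut at about 22% in these data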;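 note: higher means less bacterial growth from phage killing when AddAB is blocked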); conditions: E. coli expressing H. pylori AddAB + T4 phage, OD growth; at 11.9 µM; active compounds read high; gene 2 mutant T4, recBCD-deleted host
[10] = Gal4-VP16 luciferase reporter inhibitors, counter-screen for COUP-TFII antagonist project, cell-based, luminescence, HEK293 (AID 687007; in the data active = inhibition above about 13%); conditions: at 8.5 µM, active compounds read high
[11] = molecular target: COUP transcription factor 2 (Homo sapiens) (UniProt P24468); assay: NR2F2 transcriptional activity inhibitors, confirmation, cell-based, luciferase reporter, HEK293, triplicate (AID 687008;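 active = mean inhibition over three repeats above a set limit taken from the earlier primary screen, cut at about 38% in these data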;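 note: 100% = cells given the luciferase reporter alone without the COUP-TF2 vector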); conditions: HEK293 NGFI-A luciferase reporter, luminescence; at 8.5 µM; active compounds read high
Sequence of COUP transcription factor 2 (Homo sapiens) (P24468 whole entry, looked up): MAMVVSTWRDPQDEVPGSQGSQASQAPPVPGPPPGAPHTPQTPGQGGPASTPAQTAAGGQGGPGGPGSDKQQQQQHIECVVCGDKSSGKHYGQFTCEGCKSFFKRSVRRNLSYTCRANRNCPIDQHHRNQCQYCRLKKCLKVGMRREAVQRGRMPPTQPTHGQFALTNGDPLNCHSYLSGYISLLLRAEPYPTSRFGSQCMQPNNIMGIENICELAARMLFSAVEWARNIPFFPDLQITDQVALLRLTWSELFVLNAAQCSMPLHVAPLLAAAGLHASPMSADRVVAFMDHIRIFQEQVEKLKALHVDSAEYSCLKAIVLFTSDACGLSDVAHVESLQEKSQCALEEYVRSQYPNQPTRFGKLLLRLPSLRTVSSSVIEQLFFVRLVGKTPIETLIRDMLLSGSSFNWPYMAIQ

CCCCCCCCCC[n+]1cccc2c3ccccc3ccc21
inhibition [1]: 83.3% (active) | inhibition [2]: 110% (active) | inhibition [3]: 96.1% (active) | inhibition [4]: 95.9% (active) | inhibition [5]: 48.9% (active) | inhibition [6]: 58.6% (active)

O=C(N/N=C/c1ccc([N+](=O)[O-])o1)c1ccc(O)cc1
inhibition [2]: 78.3% (active) | inhibition [3]: 69% (active)

C=CCn1c(=O)c(C(=O)NCc2ccc3c(c2)OCO3)c(O)c2ccccc21
inhibition [7]: 4.97% | inhibition [8]: 6.78% | inhibition [9]: 6.71%

O=C1c2ccccc2C2=Nc3ccccc3SC(c3ccccc3F)C12 (stereo not drawn)
inhibition [7]: 8.51% | inhibition [8]: 8.52% | inhibition [9]: 3.38%

CC1(C(=O)NS(=O)(=O)c2ccccc2)CCN1C(=O)C/C=C/c1ccccc1 (stereo not drawn)
inhibition [7]: -4.38% | inhibition [8]: -3.55% | inhibition [9]: -0.33%

O=C(N/N=C/c1ccc([N+](=O)[O-])s1)c1cccnc1
inhibition [1]: 13.9% | inhibition [4]: 7.08%

COc1cccc(C(O)c2ncc(-c3ccc4ccccc4c3)[nH]2)c1 (stereo not drawn)
inhibition [7]: 7.6% | inhibition [8]: 10.9% | inhibition [9]: 13.4%

Cc1ccc(-c2cnc(C(O)c3cc(Cl)cc(Cl)c3)[nH]2)cc1 (stereo not drawn)
inhibition [7]: 12.2% (active) | inhibition [8]: 16.9% | inhibition [9]: 16.9%

O=C(CSc1ncccc1C(=O)O)Nc1ccc2c(c1)OCCO2
inhibition [1]: 4.26% | inhibition [2]: 11.1% | inhibition [3]: 16.6% | inhibition [4]: 0.17% | inhibition [5]: -2.25% | inhibition [6]: -11.1%

CC1C/C(=C\c2cccnc2)C(=O)/C(=C/c2cccnc2)C1 (stereo not drawn)
inhibition [1]: 61.9% (active) | inhibition [2]: 100% (active) | inhibition [3]: 95.6% (active) | inhibition [4]: 91.5% (active) | inhibition [5]: 98% (active) | inhibition [6]: 93.9% (active)

CC(N)C(=O)NC(CO)C(O)C(N)C=O (stereo not drawn)
inhibition [2]: 56.3% (active) | inhibition [3]: 55.5% (active)

CN(C)c1ccc2nc3ccc(=[N+](C)C)cc-3sc2c1
inhibition [2]: 59.9% (active) | inhibition [3]: 66.7% (active) | inhibition [4]: 52.9% (active)

CCc1cc(-c2nnn(CCC3COCCO3)c2CC)ccc1-c1cn(Cc2ccc3ccccc3c2)nn1 (stereo not drawn)
inhibition [1]: 0.97% | inhibition [2]: 34.7% | inhibition [3]: 42.3% | inhibition [4]: 39.4% (active) | inhibition [10]: -21.8% | inhibition [11]: 42% (active)

Cc1ccc(NC(=O)Nc2nnc(-c3ccncc3)s2)cc1
inhibition [7]: 2.33% | inhibition [8]: 3.97% | inhibition [9]: 9.8%

CN(C)C(=O)c1cccc(COc2ccc(N3C(N)=NC(N)=NC3(C)C)cc2Cl)c1
inhibition [2]: 42.1% (active) | inhibition [3]: 39.9%

CC1=C(C/C=C(\C)CCCC(C)CCCC(C)CCCC(C)C)C(=O)c2ccccc2C1=O (stereo not drawn)
inhibition [7]: 0.32% | inhibition [8]: 0.53% | inhibition [9]: -1.36%

COc1cccc(N2CCN(CC(=O)Nc3ccc(-n4cnnn4)cc3)CC2)c1
inhibition [3]: 48.9% (active)

CCCCC(=O)NC(c1ccc(OC)c(OC)c1)c1ccc2cccnc2c1O (stereo not drawn)
inhibition [7]: 13.9% (active) | inhibition [8]: 17.6% | inhibition [9]: 25.8% (active)

CC(C)(C)C(=O)Nc1c(Br)c(C2CC2)nn1-c1ccccc1
inhibition [7]: -0.86% | inhibition [8]: -0.19% | inhibition [9]: 0.42%

O=C(CCl)Nc1cc2[nH]c(=O)[nH]c2cc1Br
inhibition [1]: 71.3% (active) | inhibition [2]: 78.6% (active) | inhibition [3]: 79.1% (active) | inhibition [4]: 2.89% | inhibition [5]: 76.5% (active) | inhibition [6]: 74.7% (active)

COc1ccc(/C=C/C(=O)O)cc1O
inhibition [1]: 1.72% | inhibition [4]: 2.63%

CCN1CCN(C(=O)N[C@@H](C(=O)N[C@@H]2C(=O)N3C(C(=O)O)=C(CSc4nnnn4C)CS[C@H]23)c2ccc(O)cc2)C(=O)C1=O
inhibition [7]: 99.8% (active) | inhibition [8]: 101% (active) | inhibition [9]: 3.42%

CNC(=O)c1cc(Oc2ccc(NC(=O)Nc3ccc(Cl)c(C(F)(F)F)c3)cc2)ccn1
inhibition [2]: 63.7% (active) | inhibition [3]: 69% (active) | inhibition [5]: 29.9% | inhibition [6]: 58.7% (active)

CCn1cc(C(=O)NCCO)c(=O)c2cc(F)c(N3CCN(C)CC3)cc21
inhibition [7]: 103% (active) | inhibition [8]: 104% (active) | inhibition [9]: 104% (active)

CC(C)(C)C(=O)/C(=C/c1cccc([N+](=O)[O-])c1)n1cncn1
inhibition [1]: 87.2% (active) | inhibition [4]: 83.7% (active)

COc1ccc(-c2nc3c([nH]2)c(=O)n(C)c(=O)n3C)c(OC)c1
inhibition [2]: 24.5% | inhibition [3]: 12.7%

CCNC(=S)N(CCc1c(C)[nH]c2ccc(C)cc12)Cc1ccco1
inhibition [7]: -0.28% | inhibition [8]: -0.24% | inhibition [9]: -0.97%

O=C1C=CC2(C=C1)O[C@H](Cc1ccccc1)[C@@H](Cc1ccccc1)O2
inhibition [1]: 37% (active) | inhibition [2]: 83.4% (active) | inhibition [3]: 73.2% (active) | inhibition [4]: 72.5% (active) | inhibition [5]: 94.4% (active) | inhibition [6]: 63.8% (active)

CC(C)(C)C(=O)/C(=C\c1cccc([N+](=O)[O-])c1)n1cncn1
inhibition [1]: 84.9% (active) | inhibition [4]: 85% (active)

O=C(CCl)N(c1ccccc1)c1c[nH]c2ccccc12
inhibition [1]: 62.4% (active) | inhibition [2]: 55.8% (active) | inhibition [3]: 38.5% | inhibition [4]: 18.8% | inhibition [5]: 21.6% | inhibition [6]: 17.9%

S=C(NCC1COc2ccccc2O1)Nc1ccc(Br)cc1 (stereo not drawn)
inhibition [7]: 4.21% | inhibition [8]: 5.21% | inhibition [9]: 6.67%

Cn1cc(C(=O)c2ccc(Cl)cc2)cc1-c1nc2ccccc2n1C
inhibition [2]: 51.9% (active) | inhibition [3]: 49.8% (active)

CN(C)c1ccnc2sc(C(N)=O)c(N)c12
inhibition [5]: -0.64%

C=CCNC(=O)CSc1nc2sc(C)c(C)c2c(=O)[nH]1
inhibition [7]: -1.59% | inhibition [8]: -0.91% | inhibition [9]: -2.04%

CC1C/C(=C/c2ccncc2)C(=O)/C(=C/c2ccncc2)C1 (stereo not drawn)
inhibition [1]: 17.3% | inhibition [2]: 73.6% (active) | inhibition [3]: 84.2% (active) | inhibition [4]: 72.9% (active) | inhibition [5]: 93.7% (active) | inhibition [6]: 90.8% (active)

COC(=O)c1ccc(OCC2c3cc(OC)c(OC)cc3CCN2C(=O)c2ccco2)cc1 (stereo not drawn)
inhibition [2]: 52.8% (active) | inhibition [3]: 53% (active)

O=C(Nc1ccc(Br)cn1)C1CCN(S(=O)(=O)c2cccs2)CC1
inhibition [1]: 13.5% | inhibition [2]: 48.4% (active) | inhibition [3]: 50.2% (active) | inhibition [4]: 45.3% (active) | inhibition [10]: 13.1% (active) | inhibition [11]: 48.2% (active)

NC1=NC(=O)C(Cc2cccc(Cl)c2Cl)S1 (stereo not drawn)
inhibition [7]: 0.33% | inhibition [8]: 0.21% | inhibition [9]: -2.48%

CC(=O)Nc1ccc(NC(=O)CSc2nnc(-c3ccco3)n2Cc2ccco2)cc1
inhibition [2]: 58.2% (active) | inhibition [3]: 59.9% (active)

CCN1CCN(c2nc(Nc3cc(OC)ccc3OC)nc(Nc3cc(OC)ccc3OC)n2)CC1
inhibition [7]: -0.69% | inhibition [8]: -0.86% | inhibition [9]: -2.43%

CC(=O)NC(c1cccs1)c1cc(Br)c2cccnc2c1O (stereo not drawn)
inhibition [7]: 10.7% | inhibition [8]: 16.4% | inhibition [9]: 16.1%

O=C(O)CCCc1ccc2c(c1)CCc1ccccc1-2
inhibition [5]: 29.6% | inhibition [6]: 77.1% (active)

CC(C)C(=O)Nc1ccc(C(=O)NCc2cccnc2)cc1
inhibition [5]: -2.6% | inhibition [6]: 33.3%

CN(c1ccccc1)S(=O)(=O)c1ccc(Cl)c(C(=O)Nc2ccncc2)c1
inhibition [5]: 0.61% | inhibition [6]: 29.7%

COc1ccc(-c2nc3ccccn3c2NC2CCCCC2)cc1SC1CCCCC1
inhibition [5]: 17.4% | inhibition [6]: -1.51%

Cc1ccc(Nc2nc(N)nc(CN3CCN(Cc4ccc5c(c4)OCO5)CC3)n2)cc1
inhibition [5]: -10.2% | inhibition [6]: -18.2%

Cc1sc(NC(=O)CCCC(=O)O)c(C(N)=O)c1-c1ccccc1
inhibition [5]: 37.1% (active) | inhibition [6]: 75.5% (active)

O=C(CSc1nc2[nH]c(=O)[nH]c(=O)c2s1)Nc1cccc(F)c1
inhibition [5]: 0.35% | inhibition [6]: -0.5%

NC(=O)CC(NC(=O)c1ccc(Br)cc1)c1ccc(N2CCCCCC2)c([N+](=O)[O-])c1 (stereo not drawn)
inhibition [5]: 9.13% | inhibition [6]: 23.3%

Cc1ccc(S(=O)(=O)c2nc(NCCN(C)C)sc2Cl)cc1
inhibition [5]: -5.23% | inhibition [6]: 28.4%

O=[N+]([O-])c1ccc(Sc2nccn2Cc2ccccc2)c([N+](=O)[O-])c1
inhibition [5]: 4.42% | inhibition [6]: 32.1%

CS(=O)(=O)c1ccc(Cl)c(NC(=O)c2cccc(-n3cnnn3)c2)c1
inhibition [5]: -11.3% | inhibition [6]: -13.4%

C=C(C(=O)c1ccccc1)C(c1ccccc1)C(C)C(=O)c1ccccc1 (stereo not drawn)
inhibition [5]: 28.8% | inhibition [6]: 31.4%

Cc1ccc(/C=C2/SC(=S)N(CCCC(=O)Nc3cc([N+](=O)[O-])ccc3O)C2=O)cc1
inhibition [5]: 27.4% | inhibition [6]: 49.7% (active)

CCOc1ccc(-c2cc(CCCC(=O)NCCCOC)no2)cc1
inhibition [5]: 38.5% (active) | inhibition [6]: 52% (active)

O=[N+]([O-])c1cc(C(F)(F)F)ccc1NCCCCNS(=O)(=O)c1ccc(Cl)cc1
inhibition [5]: 3.03% | inhibition [6]: 43.3%

COc1cc(NC(=O)C2CC(c3c(F)cccc3Cl)=NO2)cc(OC)c1OC (stereo not drawn)
inhibition [5]: -4.58% | inhibition [6]: 4.43%

O=[N+]([O-])c1ccc(Oc2ccc(F)cc2Br)c2ccncc12
inhibition [5]: 7.49% | inhibition [6]: 50.2% (active)

O=C(Nc1ccc2c(c1)OCCO2)NC1(C(F)(F)F)Oc2ccccc2O1
inhibition [5]: -12.8% | inhibition [6]: 43.7%

CC(C)c1ccc(/C=C2\CC/C(=C\C=N\N(C)C)C2=O)cc1
inhibition [5]: -56.7% | inhibition [6]: -2.89%

CS(=O)(=O)Nc1cccc(NC(=O)C2Cc3c(-c4cccc(F)c4)ccnc3O2)c1 (stereo not drawn)
inhibition [5]: 21.8% | inhibition [6]: 36.3%

CC(=O)Nc1cc(-c2ccc(C(=O)NC3CC3)cc2)cn2c(-c3cccc(C(F)(F)F)c3)cnc12
inhibition [5]: -9.85% | inhibition [6]: -1.25%
